The source of these data is ChEMBL document CHEMBL1156829.

Over roughly 5,400 compounds, “IFI” has its median near 2; the highest 2% begin near 22. This is one part of a sample in which the highest values are shown more often than they occur.

The experiment in a line: NOVARTIS: Inhibition Frequency Index (IFI) - the number of HTS assays where a compound showed > 50% inhibition/induction, expressed as a percentage of the number of assays in which the compound was tested. Format: functional.
As for `CCC(C)(O)C(=O)O[C@H]1C(=O)OC2CC3C(C)=C[C@H](O)[C@@H](O)[C@]3(C)C3C24CO[C@]3(O)[C@H](O)[C@H](C)C14` (some centres not stated), the IFI was 7.69%. Compound `c1ccc(CCNC2CCN(Cc3ccccc3)CC2)cc1` displayed an IFI of 0%. The same measure for `CCN(CC)S(=O)(=O)c1ccc(C(=O)c2c(C)c(C(=O)C(F)(F)F)c3ccccn23)cc1`: 3.12%. `Cn1ccnc1C(=O)NNc1ncc(C(F)(F)F)cc1Cl`: the IFI amounted to 13.3%.

With `CC1=C[C@H]2O[C@@H]3C[C@H]4OC(=O)C=CC=C[C@H]([C@@H](C)O)OCC[C@@H](C)[C@H](O)C(=O)OC[C@@]2(CC1)[C@]4(C)[C@@]31CO1`, the IFI amounted to 24.5%. The compound `CCOc1ccc2nccc([C@@H](O)[C@@H]3C[C@@H]4CCN3C[C@@H]4CC)c2c1` came in with an IFI of 3.82%.

`O=C(NNC(=O)c1csnn1)c1ccc(Cl)cc1` registered an IFI of 1%. Regarding `CC1=CC(=O)OC[C@]23C[C@H](O)C(C)=C[C@H]2O[C@@H]2C[C@@H](OC(=O)C=CC=CC(=O)OCC1)[C@@]3(C)[C@]21CO1`, the IFI was 22.6%.

In the case of `CC1=CC(=O)OC[C@]23CCC(C)=C[C@H]2O[C@@H]2C[C@@H](OC(=O)C=CC=CC(=O)OCC1)[C@@]3(C)[C@]21CO1`, the IFI stood at 22.6%. Regarding `C[C@@H]1C[C@@H]([C@H](O)CC2CC(=O)NC(=O)C2)C(=O)[C@@H](C)C1`, the IFI was 19.7%.

As for `CO[C@H]1[C@H](C)[C@@H]([C@H]2CC[C@H]([C@@H]3CC[C@H]([C@@]4(C)O[C@]5(O[C@H](C[C@@H]6O[C@](O)([C@@H](C)C(=O)O)[C@@H](C)[C@H](O[C@H]7CC[C@H](OC)[C@@H](C)O7)[C@@]6(C)OC)C[C@@H](OC)[C@H]5C)[C@H](C)[C@H]4OC)O3)O2)O[C@](C)(O)[C@@H]1C`, the IFI is 15.5%. In the case of `CC(=O)O[C@]1(C(C)=O)CCC2C3C=CC4=CC(=O)CC[C@]4(C)C3CC[C@@]21C` (some centres not stated) it was 2.33%; in that of `c1ccc(-c2nn(-c3ccccc3)[n+](-c3ccccc3)n2)cc1`, 11.2%; in that of `Cc1ccc(O)c(C(=O)c2c[nH]c(-c3nc4ccccc4[nH]3)c2)c1`, 0%. The same measure for `CC(C)N1CC=C(c2c[nH]c3ccccc23)CC1`: 0%. The same measure for `C=C1[C@@H](C)[C@H]2[C@H](Cc3ccccc3)NC(=O)[C@]23C(OC(C)=O)C=C[C@@](C)(O)C(=O)[C@@H](C)CC=C[C@H]3[C@@H]1O` (some centres not stated): 6.9%; for `CC(=O)N(C1=C(N(C)C)C(=O)c2ccccc2C1=O)c1cccc(Cl)c1`: 7.14%; for `O=C1CN=C(c2ccccc2Cl)c2cc(Cl)ccc2N1Cc1cccc([N+](=O)[O-])c1`: 1.92%. `COc1ccc(C[C@H]2NC[C@H](O)[C@H]2OC(C)=O)cc1` displayed an IFI of 33.6%. In the case of `C[C@@H]1C[C@H]2CC[C@H](O2)[C@H](C)C(=O)O[C@@H](C)C[C@@H]2CC[C@@H](O2)[C@@H](C)C(=O)O[C@H](C)C[C@H]2CC[C@@H](O2)[C@H](C)C(=O)O[C@@H](C)C[C@@H]2CC[C@@H](O2)[C@@H](C)C(=O)O1` it was 12.5%.

As for `COc1ccc(C(Cc2ccccc2)NC2CN3CCC2CC3)cc1` (configuration not stated), the IFI was 0%. `O[C@@]1(c2cc3ccccc3s2)CN2CCC1CC2`: the IFI is 1.63%.

Compound `CS/C(Cl)=C(/NC(C)=O)[P+](c1ccccc1)(c1ccccc1)c1ccccc1` came in with an IFI of 5.34%. In turn, `Cc1onc(O)c1CC(N)C(=O)O` (configuration not stated) yielded an IFI of 0%. Compound `CC=C[C@H]1O[C@@](O)([C@@H](C)C(O)C(C)[C@H]2OC(=O)C(OC)=CC(C)=C[C@@H](C)[C@@H](O)[C@@H](C)[C@@H](O)C(C)CC(C)=CC=C[C@@H]2OC)C[C@@H](O[C@H]2C[C@@H](O)[C@H](OC(N)=O)[C@@H](C)O2)[C@@H]1C` (some centres not stated) had an IFI of 15.5%. In turn, `CC1CC2CCC(O2)C(C)C(=O)O[C@H](C)CC2CCC(O2)C(C)C(=O)OC(C)CC2CCC(O2)C(C)C(=O)O[C@H](C)CC2CCC(O2)C(C)C(=O)O1` (some centres not stated) yielded an IFI of 19.2%. The compound `OC1(c2ccc(Cl)c(C(F)(F)F)c2)CCN(CCOC2c3ccccc3CSc3ccc(Cl)cc32)CC1` (configuration not stated) registered an IFI of 2.38%.

`CCC1CC2CCC(O2)C(C)C(=O)OC(C)CC2CCC(O2)C(C)C(=O)OC(CC)CC2CCC(O2)C(C)C(=O)OC(C)CC2CCC(O2)C(C)C(=O)O1` (configuration not stated) returned an IFI of 24.1%. `O=C(CCl)Nc1ccc(Cl)cc1` returned an IFI of 3.54%. In the case of `C[n+]1c2n(c3ccccc31)N=C(c1ccccc1)C[Se]2` it was 3.7%; in that of `CC[C@H]1CN2CC[C@H]1C[C@H]2[C@H](O)c1ccnc2ccccc12`, 5.17%; in that of `C=CC12CCN(CC1)C(C(O)c1ccnc3ccc(OC)cc13)C2` (configuration not stated), 0%. In the case of `Clc1cccc(CNC2CCN(CCc3ccccc3)CC2)c1` it was 0.781%. The same measure for `OCCC1CN(Cc2cccc(Cl)c2)CCN1Cc1ccccc1` (configuration not stated): 7.69%; for `COc1ccc2c(c1)CC1c3c(cc4c(c3-2)OCO4)CCN1C` (configuration not stated): 25%; for `COc1cc2c3cc1Oc1c(OC)c(OC)cc4c1C(Cc1ccc(O)c(c1)Oc1ccc(cc1)CC3N(C)CC2)N(C)CC4` (configuration not stated): 7.14%. Consider `C=CC1CN2CCC1CC2[C@@H](OC(=O)c1ccc(C(C)(C)C)cc1)c1ccnc2ccc(OC)cc12` (some centres not stated), for which the IFI is 0%. The same measure for `Cc1n(-c2ccccc2)c2c([n+]1C)C(=O)c1ccccc1C2=O`: 33.3%; for `C=CC(C)(CCC=C(C)C)c1ccc2c3c(c[nH]c13)CC(CO)NC(=O)C(C(C)C)N2C` (configuration not stated): 11.3%. In the case of `O=C1Cc2ccccc2C(=C2CCNCC2)c2ccsc21` it was 0%; in that of `C/C=C1/C[C@H]2[C@@H](OC)Nc3cc(O)c(OC)cc3C(=O)N2C1`, 28.6%. Regarding `COc1cc2c(O[C@@H]3O[C@H](CO)[C@@H](O)[C@H](O)[C@H]3O)c3c(c(-c4ccc5c(c4)OCO5)c2cc1OC)C(=O)OC3`, the IFI was determined as 12.4%. In turn, `O=C(NNc1cccc(F)n1)C(F)(F)F` returned an IFI of 1.25%.

With `C=C[C@H]1CN2CC[C@H]1C[C@H]2[C@H](OC(=O)CCCC)c1ccnc2ccccc12`, the IFI worked out at 4.59%. In turn, `CCN1C(=Cc2sc3ccccc3[n+]2CC)[Se]c2ccccc21` returned an IFI of 22.6%. The compound `CC(=O)OC1(C)CC(C)C(=O)C(C(O)CC2CC(=O)NC(=O)C2)C1` (configuration not stated) showed an IFI of 22.6%. For `CCCCCCCc1cc(O)c2c3c(c(=O)oc2c1)CCC(C)C3` (configuration not stated), the IFI came out at 0%. The same measure for `CCCN[P+](CC(C)C)(NCCC)NCCC`: 10.9%; for `C=C[C@H]1CN2CC[C@H]1C[C@@H]2[C@@H](OC(=O)C(C)C)c1ccnc2ccccc12`: 1.67%; for `CCOC(=O)c1ccc2nc(C)cc(Nc3ccc(N4CCCCC4)cc3)c2c1`: 1.12%. Compound `CC[C@@]1(O)C[C@H](O[C@@H]2CC(N(C)C)[C@@H](O[C@@H]3C[C@@H](O)[C@@H](O[C@@H]4CCC(=O)[C@@H](C)O4)C(C)O3)[C@@H](C)O2)c2c(cc3c(c2O)C(=O)c2c(O)ccc(O)c2C3=O)[C@H]1C(=O)OC` (some centres not stated) registered an IFI of 21.4%. In the case of `C[C@@H]1C[C@@H](C)C(=O)[C@@H](C(O)CC2CC(=O)NC(=O)C2)C1` (some centres not stated) it was 23.4%. The same measure for `COC(=O)[C@]1(C)CC[C@]2(C)CC[C@]3(C)C4=CC=C5C(=CC(=O)C(O)=C5C)[C@]4(C)CC[C@@]3(C)[C@@H]2C1`: 21.4%; for `CCC(=O)OC(C(C)C(=O)O)C(C)C1OC2(CCC(C)(C3CCC(C)(C4OC(C5OC(O)(CO)C(C)CC5C)CC4C)O3)O2)CC(O)C1C` (configuration not stated): 8.62%. In turn, `C=CC1CN2CCC1CC2[C@H](c1ccnc2ccccc12)S(=O)(=O)O` (some centres not stated) registered an IFI of 0%.

`CCCCCc1cc(O)c2c3c(c(=O)oc2c1)CN(C)CC3` gave an IFI of 2.29%.

Take `CC[C@@H]1CN2CC[C@H]1C[C@H]2[C@H](O)c1ccnc2ccc(OC)cc12`: the IFI was determined as 1.32%. In the case of `CCN1C(=O)N(CC(N)=O)C(=O)C12CCN(Cc1ccc(N(C)c3ccccc3)cc1)CC2` it was 3.85%; in that of `Cc1nc2ccccc2c(=O)n1-c1ccc([N+](=O)[O-])cc1`, 0%. Compound `COc1ccccc1N1CCN(Cc2cc(C)c(C)cc2O)CC1` registered an IFI of 2.94%. The same measure for `CC1=CC[C@@H](/C(C)=C/c2csc(C)n2)OC(=O)C[C@H](O)C(C)(C)C(=O)[C@H](C)[C@@H](O)[C@@H](C)CCC1`: 5.66%.

Turning to `CN1CCc2cc3c(c4c2C1Cc1ccccc1-4)OCO3` (configuration not stated), the IFI was determined as 6.17%. In turn, `CCOC(=O)c1c(S(=O)(=O)Nc2ccc(C(C)(C)C)cc2)c(-c2ccccc2)n(-c2ccccc2)c1C` yielded an IFI of 3.09%.

The compound `COc1cc2c(cc1O)CC[n+]1cc3c(OC)c(OC)ccc3cc1-2` yielded an IFI of 0%. Take `C[C@H]1C[C@H](C)C(=O)[C@@H]([C@@H](O)CC2CC(=O)NC(=O)C2)C1`: the IFI is 23.9%. Consider `C=C[C@H]1CN2CC[C@H]1C[C@H]2[C@H](OC(=O)CC)c1ccnc2ccccc12`, for which the IFI was determined as 1.87%. `CCN1CCC(N2CCC(n3c(Cc4ccccc4OC)nc4cc(F)ccc43)CC2)CC1` gave an IFI of 1.7%.
